The record followed here is PubChem BioAssay AID1220 (Sanford-Burnham Center for Chemical Genomics, 2008).

The campaign covered roughly 190,000 compounds. About 1,300 (0.68%) were called active. Many of the other results were omitted from the sample, so actives are more common in it than they were. Values without a mark were called inactive. No stated cut-off is given here; in the data, active means inhibition above about 50%; inactive means the rest.

Mannose-6-phosphate isomerase (Homo sapiens), sequence (P34949 whole entry, looked up): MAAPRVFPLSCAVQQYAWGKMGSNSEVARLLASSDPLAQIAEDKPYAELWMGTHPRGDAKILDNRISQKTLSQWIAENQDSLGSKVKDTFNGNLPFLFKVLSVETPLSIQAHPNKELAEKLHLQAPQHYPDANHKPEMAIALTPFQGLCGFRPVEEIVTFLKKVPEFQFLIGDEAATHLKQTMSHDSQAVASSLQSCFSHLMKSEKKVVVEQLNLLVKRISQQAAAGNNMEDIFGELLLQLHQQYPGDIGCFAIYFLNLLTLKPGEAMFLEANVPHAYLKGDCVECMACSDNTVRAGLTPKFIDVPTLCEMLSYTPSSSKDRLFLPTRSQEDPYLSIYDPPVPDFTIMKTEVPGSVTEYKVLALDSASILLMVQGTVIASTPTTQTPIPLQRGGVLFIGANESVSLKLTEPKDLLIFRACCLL

The assay addresses Mannose-6-phosphate isomerase (Homo sapiens) (UniProt P34949). The assay is described as follows: human PMI inhibitors, high substrate, primary screen, biochemical, fluorescence intensity, high mannose 6-phosphate (AID 1220). As to conditions: recombinant PMI enzyme, coupled fluorescence intensity; at 20 µM; hits give high values.
One may read the inhibition as the drop in the measured response relative to a control, in per cent. Take `CCOC(=O)COn1c(=O)c(=O)n(O)c2ccccc21`: the inhibition is 24.9%.

For the compound `C=CCNc1nc(-c2c(C)nc3sccn23)cs1`, the inhibition was 55.2% (active).

Take `COC1(NS(=O)(=O)c2ccc(Br)cc2)C(C)=CC(=O)C=C1C`: the inhibition was 55.3% (active).

Consider `N#Cc1cc(Oc2ccccc2)c(-n2nnc3ccccc32)cc1C#N`, for which the inhibition is 3.1%. The result for `Nc1nc2c(s1)COc1ccccc1-2` reads 11.1%. For the compound `COc1ccc2o/c(=N/NC(=S)Nc3ccccc3)c(C(N)=O)cc2c1`, the inhibition is 7.1%. Then `COc1cc(/C=N/S(=O)(=O)CCc2ccccc2)cc(OC)c1O`, with 61.1% (active); and `N#CC1=C(N)Oc2cc(O)ccc2C1c1ccccc1` (stereo unspecified), with 7.4%; and `Nc1ccccc1Nc1ccccc1`, with -26.3%. Then `CC1Cc2cc(/C(O)=C3/C(=O)C(=O)N(CCCn4ccnc4)C3c3ccncc3)ccc2O1` (stereo unspecified), with -10.1%. On to `CC(C)CN(C(=O)CSc1nnc(-c2ccco2)o1)c1c(N)n(Cc2ccccc2)c(=O)[nH]c1=O`, for which the inhibition was -2.6%.

`CCc1ccc(C2C(C#N)=C(N)N(N(C)C)C3=C2C(=O)CCC3)s1` (stereo unspecified): the inhibition is 59.7% (active). In the case of `CCCn1c(SCc2ccccn2)nc2c1c(=O)n(C)c(=O)n2C`, the inhibition is 4.6%. For `O=[N+]([O-])c1ccc2nc(NCCCO)nc(-c3ccccc3)c2c1`, the inhibition was -39.7%. For `Cc1nc2c3cc(F)ccc3n(Cc3ccccc3)c2s1`, the inhibition was 32.5%.

For the compound `CCC(=O)c1ccc(N2CCN(C(=O)c3ccc(Br)cc3)CC2)c(F)c1`, the inhibition is 9.1%.

With `Cc1cccc(NC(=O)C2(c3ccccc3)CCOCC2)c1`, the inhibition is -5.7%. Consider `COc1cc(/C=C2\SC(c3ccc(C)cc3)=NC2=O)cc(OC)c1O`, for which the inhibition is 26.7%.

Regarding `CN1CN(C)c2cccc3cccc1c23`, the inhibition was 48.7%. Consider `Nc1ccc(N2CCCCC2)c2nonc12`, for which the inhibition was 68.3% (active). Regarding `CCn1nc(C)c(C(=O)Nc2cc(Oc3ccc(Cl)cc3)cc([N+](=O)[O-])c2)c1C`, the inhibition was 4.3%. Take `C(=N\Nc1nc(N2CCOCC2)nc(N2CCOCC2)n1)/c1ccncc1`: the inhibition was -1%. Take `O=C(CNCc1ccncc1)Nc1cc(S(=O)(=O)N2CCCCC2)ccc1Cl`: the inhibition was -89%. Turning to `Oc1ccc(N=Cc2ccc(O)c(O)c2)cc1`, the inhibition was 52.6% (active). On to `COc1cc(OC)cc(C(=O)NC(C(=O)O)C23CC4CC(CC(C4)C2)C3)c1` (stereo unspecified), for which the inhibition is -4.9%. Regarding `CS(=O)(=O)N1CCC(Oc2ccccc2C(=O)NC(C2CC2)C2CC2)CC1`, the inhibition was 2.8%. Take `CSc1nsc(/C=C/Nc2ccc(C)c(C)c2)c1C#N`: the inhibition was 40.1%. Then `Cc1[nH][nH]c(=O)c1C(c1c(C)[nH][nH]c1=O)c1cn(C)c2ccccc12`, with 54.8% (active). Consider `Cc1ccc(Sc2nc3c(c(=O)[nH]c(=O)n3C)n2CCc2ccccc2)cc1`, for which the inhibition was 18.4%.

Turning to `Cc1noc(C(=O)Nc2ccccc2C(F)(F)F)c1Cl`, the inhibition is 59.4% (active). In the case of `Cc1ccc2c(c1)C(O)(CC(=O)c1ccc(C)s1)C(=O)N2` (stereo unspecified), the inhibition is 4.5%. Turning to `COc1ccc(NC(=O)c2ccc3snnc3c2)cc1`, the inhibition is -1.3%. As to `O=C(O)CCCC(=O)Nc1ccccc1C(=O)N1CCOCC1`, the inhibition is -1.4%. On to `CC1CN(C)C(C)C/C1=N/Oc1ccccc1[N+](=O)[O-]` (stereo unspecified), for which the inhibition was 42.3%.

For `Fc1ccc(N2CCN(C3=Nc4cccc5cccc3c45)CC2)cc1`, the inhibition was 32.1%.

In the case of `CCOc1cc(NC(=S)NCC2CCCO2)c(OCC)cc1NC(=O)c1ccccc1F` (stereo unspecified), the inhibition was 53.9% (active). As to `COc1ccc(N)c2c1C(=O)c1ccccc1C2=O`, the inhibition was 23.8%. `CC(=O)NC(CC(=O)NC12CC3CC(CC(C3)C1)C2)c1ccccc1` (stereo unspecified): the inhibition is 1.3%. For the compound `CN(c1ccc(O)cc1)c1nc(-c2ccccc2)cs1`, the inhibition is 25.1%. With `CCOc1ccc(NC(=S)N(CCN2CCOCC2)Cc2cc3cc4c(cc3[nH]c2=O)OCCO4)cc1`, the inhibition was 24.8%. Consider `CCc1ccc(S(=O)(=O)Nc2cc(SCC(=O)O)c(O)c3ccccc23)cc1`, for which the inhibition is 7.4%. For the compound `Cc1cc(=O)oc2cc(OCC(O)CN3CCN(c4ccc(F)cc4)CC3)ccc12` (stereo unspecified), the inhibition was 7.1%.

For the compound `CCOC(=O)CSc1[nH]c2cc(OC)ccc2c1[N+](=O)[O-]`, the inhibition was 9.3%.

On to `Oc1ccccc1N=Cc1sc2ccccc2c1Cl`, for which the inhibition was 56.6% (active).

With `CCc1ccc(C(=O)NN(C(=O)c2ccc(CC)cc2)C(C)(C)C)cc1`, the inhibition was 14.2%.

As to `CCN(CC(=O)Nc1ccc2c(c1)OCCO2)CC(=O)Nc1ccc2c(c1)OCO2`, the inhibition was 5.7%. Turning to `COc1ccccc1NC(=O)c1cnc(Nc2ccccc2OC)c2ccccc12`, the inhibition is 6.4%. As for `Cc1ccc(N=Cc2c(O)ccc3ccccc23)cc1F`, the inhibition was 51.7% (active). In the case of `COc1ccc(C(C)=O)c2c(O)cccc12`, the inhibition was 56.5% (active). Turning to `CC(=O)NNc1cc(N2CCOCC2)nc(N2CCOCC2)n1`, the inhibition was 11.3%. With `O=C(Nc1ccccc1)C1=C[C@@H](c2ccc(C(F)(F)F)cc2)C[C@@H](OCc2ccc(CO)cc2)O1`, the inhibition was 18%. The result for `CCc1ccccc1NC(=O)Nc1ccc(F)cc1F` reads -2.1%. Then `Oc1c(Cl)cccc1C=Nc1cc(C(F)(F)F)ccc1N1CCCC1`, with 7.1%; and `CC(=O)CC(=O)Nc1ccc(C(N)=O)cc1`, with 6.1%.

On to `CCCNC(=O)NCCc1c(C)[nH]c2ccccc12`, for which the inhibition was 0.4%. The result for `COc1cc(NC(=S)N2CCC(C(O)(c3ccccc3)c3ccccc3)CC2)cc(OC)c1` reads 52.9% (active). `Cc1ccc(NC(=S)Nc2ccc(S(=O)(=O)N3CCOCC3)cc2)cc1S(=O)(=O)N1CCOCC1`: the inhibition is -1.2%. Take `COC(=O)/C=C1/N/C(=N\c2nc(C)cc(C)n2)N(c2ccccc2)C1=O`: the inhibition is 13.3%.

In the case of `CC1(C)CC(c2nc(-c3ccccc3)cs2)CCS1` (stereo unspecified), the inhibition was 0.5%.

Regarding `CC(C)c1ccc(OCC(=O)NCCO)cc1`, the inhibition was 55.1% (active). For the compound `CC(C)c1cc(Nc2cccc(O)c2)cc(C(C)C)c1O`, the inhibition was 53.6% (active).

For `COc1cc(/C=N/S(=O)(=O)CCc2ccccc2)ccc1O`, the inhibition was 14.1%. The result for `O=C(CCNc1ccc(F)cc1)c1cccc([N+](=O)[O-])c1` reads 48.4%; that for `CC1CCN(S(=O)(=O)c2ccc(C(=O)OCc3ccc4c(c3)OCO4)cc2)CC1`, -5.5%; that for `CN(CC(=O)N1CCCc2c1c(=O)oc1ccc(O)cc21)Cc1ccccc1`, 3.3%.

Turning to `O=C(NCCCCCCNC(=O)C1CCCC1)C1CCCC1`, the inhibition was -0.9%. In the case of `CC(C)OC(=O)c1ccc(NC(=O)c2ccco2)cc1`, the inhibition was 6.2%. Then `CN(Cc1ccccc1)c1ccc(S(=O)(=O)N2CCC(C(=O)O)CC2)cc1[N+](=O)[O-]`, with 10.6%; and `COc1ccc(OC)c(S(=O)(=O)Nc2ccccc2SC)c1`, with 57.1% (active). For `CC(C)(C)c1nnc(N/N=C/c2ccccc2O)n(N)c1=O`, the inhibition is -27.3%.

On to `O=C(/C=C/c1c[nH]c2ccccc12)c1cccc2ccccc12`, for which the inhibition is 42%.

Consider `Cc1ccc(NCN2C(=O)C3C4C=CC(C4)C3C2=O)cc1` (stereo unspecified), for which the inhibition was 16.9%. Turning to `N#CC1=C(N)OC2=C(C(=O)CC(c3ccccc3)C2)C1c1ccoc1` (stereo unspecified), the inhibition is -1.4%. `CCCN(CCC)C(=O)CC(c1ccccc1)c1cc(Br)ccc1O` (stereo unspecified): the inhibition was 17.3%. With `Cc1ccc(OCC(=O)c2ccc(Cl)s2)c([N+](=O)[O-])n1`, the inhibition was 55.6% (active). `CCOC(=O)c1c(C)[n+]([O-])c2ccc3c(non3O)c12`: the inhibition is 10.7%. As for `CCOC(=O)c1c(C)cc(=O)oc1C`, the inhibition is 3.9%. `CCOc1cc(N2CCOCC2)c(OCC)cc1NC(=O)Cc1ccc(OC)c(OC)c1`: the inhibition is 53.1% (active).

Turning to `Cc1cccc2cc(C3CC(c4cccs4)=NN3C(=O)CCC(=O)O)c(Cl)nc12` (stereo unspecified), the inhibition was 8.9%. `COc1cc(CN2CCN(Cc3ccc(SC)cc3)CC2)cc(OC)c1O`: the inhibition was 62.1% (active). On to `COc1cc(/C=C(\C#N)c2nc3ccccc3[nH]2)cc(Br)c1OCc1ccc(F)cc1`, for which the inhibition was 19.3%. Then `c1ccn2c(Cc3nnc4ccccn34)nnc2c1`, with -7.1%; and `O=C1OCCC1Sc1nc2ccccc2c(=O)n1Cc1ccccc1` (stereo unspecified), with -1.6%. For `Cc1cc2ccccc2n1CCNC(=O)C(C)Oc1ccccc1` (stereo unspecified), the inhibition is 5.6%. With `O=C(CS(=O)CC(=O)N(c1cccc(F)c1)C(C(=O)NC1CCCCC1)c1ccco1)Nc1ccc(F)cc1` (stereo unspecified), the inhibition was -6.4%. The result for `Clc1ccc(-c2nnc3n2CCCCS3)cc1` reads -8.4%; that for `O=[N+]([O-])c1ccc(Oc2ccc(F)cc2Br)c2ccncc12`, 50% (active); that for `COc1cccc(OC)c1C(=O)Nc1ccc(NC(=O)c2ccco2)cc1`, 3.3%. The result for `Cc1ccc(NC2c3ncccc3C(=O)N2c2ccccc2C)cc1C` (stereo unspecified) reads -17.7%; that for `O=C(COC(=O)c1ccc2c(=O)n3c(nc2c1)CCC3)NC1CCS(=O)(=O)C1` (stereo unspecified), -5.4%; that for `CCOC(=O)N1CCC(N2C(=O)c3ccccc3C2Nc2cc(Cl)c(OC)cc2OC)CC1` (stereo unspecified), 21.3%. As to `N#C/C(=C/c1ccc(N2CCOCC2)o1)c1nc2ccccc2[nH]1`, the inhibition was 38.4%.

Turning to `Cc1sc2nc(C(C)Nc3ccccc3N3CCOCC3)[nH]c(=O)c2c1C` (stereo unspecified), the inhibition is 26.7%.

On to `Cc1nn2c(c1-c1ccc(Cl)cc1)N=C(c1ccco1)CC2c1ccccc1` (stereo unspecified), for which the inhibition is 0.1%. The result for `Cc1ccc(C2C(C#N)=C(N)Oc3n[nH]c(C)c32)cc1` (stereo unspecified) reads 8.4%; that for `Cc1ccc(NC2=C(NC(=O)c3ccccc3)C(=O)c3ccccc3C2=O)cc1Cl`, 14%.

With `O=C1S/C(=C/c2ccc(N3CCOCC3)o2)C(=O)N1Cc1ccc(F)cc1`, the inhibition was 45.3%. Take `CC1(C)Cc2c(ccc3ccccc23)/C(=C/C(=O)N2CCCCC2)N1`: the inhibition is -2.6%.

Consider `CC(NC(=O)C(Cc1ccccc1)NC(=O)c1ccccc1)C(=O)O` (stereo unspecified), for which the inhibition is -5.7%. `CCOc1cc(NC(=S)Nc2cccc(OC)c2)c(OCC)cc1NC(=O)C1CC1`: the inhibition is 56.8% (active). On to `CN(C)S(=O)(=O)c1ccc(C(=O)Nc2cc(=O)n(C)c(=O)n2C)cc1`, for which the inhibition is 3.9%.
